Measurements: PubChem BioAssay (NCATS)
Where “and” joins values, the source holds several entries; their conditions need not be identical. Equal entries are not always repeated. Results filed as inconclusive are left out. Where a call stands in place of a potency, no number is given. Calls of active or inactive are those of the source. Unless noted, calls come from the whole dose curve; as a rule, active = well fitted curve in the direction sought with a large enough effect; inconclusive = small, poorly fitted or top-dose-only effect, or another doubt; inactive = no such curve, though single readings can be large; an effect the other way counts as inactive or inconclusive.

Assays:
[1] = target: Calcium and integrin-binding protein 1 (Homo sapiens) (UniProt Q99828); assay: Primary qHTS for Identification of Calcium Integrin Binding Protein 1 (CIB1) Competitor (AID 1508620);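 note: GST tagged CIB1 binding a fluorescein labelled alphaIIb integrin peptide tracer; top concentration of the series differs between compounds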
Calcium and integrin-binding protein 1 (Homo sapiens), sequence (Q99828 whole entry, looked up): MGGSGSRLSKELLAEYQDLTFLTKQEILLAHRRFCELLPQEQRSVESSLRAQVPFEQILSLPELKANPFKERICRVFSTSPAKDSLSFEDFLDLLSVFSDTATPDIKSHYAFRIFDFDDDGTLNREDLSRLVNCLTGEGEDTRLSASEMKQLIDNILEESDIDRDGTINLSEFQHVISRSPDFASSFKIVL
How it was run: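 Fluorescence polarization competition: GST-tagged CIB1 (1 uM final) preincubated with compound 15 min at room temperature, then FITC-labelled alphaIIb peptide (100 nM final) added. After 15 min at room temperature, polarization read at Ex 480/Em 540.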

[2] = Primary qHTS for small molecule stabilizers of the endoplasmic reticulum resident proteome: Secreted ER Calcium Modulated Protein (SERCaMP) assay (AID 1508630)
How it was run: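 GLuc-SERCaMP-expressing SH-SY5Y cells, pretreated 16 h with compound, are challenged with thapsigargin to empty ER calcium stores; after 4 h, coelenterazine is added directly to the medium and luminescence is imaged.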

[3] = Primary qHTS for inhibitors of nuclear receptor binding SET domain protein 2 (NSD2) in an isogenic RCH-ACV NSD2 p.E1099K mutant (9B) (AID 1645876); note: nearly all actives have a fitted effect of over 70% in size; note: potency is the fitted concentration of half-maximal effect
[4] = Primary qHTS for inhibitors of nuclear receptor binding SET domain protein 2 (NSD2) in an RCH-ACV wild type WT cells (2C) (AID 1645877); note: nearly all actives have a fitted effect of over 70% in size; note: potency is the fitted concentration of half-maximal effect
[5] = target: Cytochrome P450 2C9 (Homo sapiens) (UniProt P11712); assay: Cytochrome P450 family 2 subfamily C member 9 (CYP2C9) small molecule antagonists: luciferase biochemical (cell-free) qHTS assay (AID 1645842; active = well fitted curve in the direction sought with a large enough effect in the repeat runs; an effect the other way counts as inactive or inconclusive; note: nearly all actives have a fitted effect of over 55% in size; note: potency is the fitted concentration of half-maximal effect)
Cytochrome P450 2C9 (Homo sapiens), sequence (P11712 whole entry, looked up): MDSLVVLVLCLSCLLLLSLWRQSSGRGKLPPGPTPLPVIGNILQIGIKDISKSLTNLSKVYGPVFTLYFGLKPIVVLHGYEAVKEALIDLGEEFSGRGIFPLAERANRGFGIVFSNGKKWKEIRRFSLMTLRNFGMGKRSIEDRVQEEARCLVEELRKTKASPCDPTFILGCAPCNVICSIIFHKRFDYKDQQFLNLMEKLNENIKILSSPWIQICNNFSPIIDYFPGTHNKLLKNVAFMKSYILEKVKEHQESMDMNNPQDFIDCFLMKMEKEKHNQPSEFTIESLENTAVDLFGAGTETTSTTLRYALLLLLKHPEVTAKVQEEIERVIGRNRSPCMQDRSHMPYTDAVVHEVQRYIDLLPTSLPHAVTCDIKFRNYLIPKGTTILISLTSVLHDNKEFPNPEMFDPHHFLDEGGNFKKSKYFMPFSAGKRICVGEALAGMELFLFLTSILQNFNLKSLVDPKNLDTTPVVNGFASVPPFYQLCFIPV
How it was run: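 Luminescence, after 20 min with luciferin detection reagent, reflected CYP2C9 turnover during a 1 h NADPH-driven reaction at 37C. Enzyme-substrate mix contained 0.4% bovine serum albumin and was preincubated with compound 10 min at room temperature.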

[6] = target: Cytochrome P450 2D6 (Homo sapiens) (UniProt P10635); assay: Cytochrome P450 family 2 subfamily D member 6 (CYP2D6) small molecule antagonists: luciferase biochemical (cell-free) qHTS assay (AID 1645840; active = well fitted curve in the direction sought with a large enough effect in the repeat runs; an effect the other way counts as inactive or inconclusive; note: nearly all actives have a fitted effect of over 55% in size; note: potency is the fitted concentration of half-maximal effect)
Cytochrome P450 2D6 (Homo sapiens), sequence (P10635 whole entry, looked up): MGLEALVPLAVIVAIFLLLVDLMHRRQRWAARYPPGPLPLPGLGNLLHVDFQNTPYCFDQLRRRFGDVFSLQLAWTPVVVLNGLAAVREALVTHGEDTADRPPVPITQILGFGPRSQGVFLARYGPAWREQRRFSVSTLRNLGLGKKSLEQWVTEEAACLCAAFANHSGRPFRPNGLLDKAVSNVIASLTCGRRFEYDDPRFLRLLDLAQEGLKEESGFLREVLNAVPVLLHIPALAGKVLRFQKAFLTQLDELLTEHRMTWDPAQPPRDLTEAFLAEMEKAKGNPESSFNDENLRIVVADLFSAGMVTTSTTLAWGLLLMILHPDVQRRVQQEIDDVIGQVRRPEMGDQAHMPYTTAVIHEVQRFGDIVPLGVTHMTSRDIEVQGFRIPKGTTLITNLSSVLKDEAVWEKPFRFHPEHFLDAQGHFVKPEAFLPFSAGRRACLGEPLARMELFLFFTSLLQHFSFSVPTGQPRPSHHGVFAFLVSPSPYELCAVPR
How it was run: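 P450-Glo luminescent screen: recombinant CYP2D6 enzyme–proluciferin substrate mix preincubated with compound 10 min at room temperature, then NADPH regeneration added for 1 h at room temperature. Detection reagent added for 20 min; luciferin light read as relative luminescence units.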

Q: Which results are given for `O=c1cc(N2CCOCC2)oc2c(-c3cccc4c3sc3ccccc34)cccc12`?
A: Potency [1]: inactive; Potency [2]: inactive; Potency [3]: 3.32 µM (active); Potency [4]: 2.63 µM (active)

Q: What does the source list for `COc1cc2c(cc1OC)CN(CCc1ccc(NC(=O)c3cc(OC)c(OC)cc3NC(=O)c3cnc4ccccc4c3)cc1)CC2`?
A: Potency [1]: inactive; Potency [2]: inactive; Potency [5]: inactive; Potency [3]: inactive; Potency [4]: inactive

Q: With `COC1CCC(N(C(=O)C2CCC(C)CC2)c2cc(C3=CCCCC3)sc2C(=O)O)CC1` (stereo not given) as the compound, how does the Potency [1] read?
A: inactive

Q: And the Potency [2]?
A: inactive

Q: What about the Potency [6] of the same compound?
A: inactive

Q: And the Potency [3]?
A: inactive

Q: And the Potency [4]?
A: inactive

Q: With `O=C(Nc1cccc(Br)c1)c1cccc(S(=O)(=O)N2CCCCCC2)c1` as the compound, how does the Potency [1] read?
A: inactive

Q: What about the Potency [2] of the same compound?
A: inactive

Q: And the Potency [5]?
A: 6.01 µM (active)

Q: Which Potency [1] does the source give for `CCc1ccc(OCc2ccccc2C(=O)Nc2ccc3nc(C)cc(N)c3c2)cc1` here?
A: inactive

Q: And the Potency [2]?
A: inactive

Q: What about the Potency [6] of the same compound?
A: 0.213 µM (active)

Q: What about the Potency [5] of the same compound?
A: 26.8 µM (active)

Q: What about the Potency [3] of the same compound?
A: 2.63 µM (active)

Q: What about the Potency [4] of the same compound?
A: 2.95 µM (active)

Q: For `O=C(CCN1CCN(C(=O)OCc2cc(Cl)cc(Cl)c2)CC1)c1ccc2[nH]c(=O)oc2c1`, which Potency [1] is on record?
A: inactive

Q: And the Potency [2]?
A: inactive

Q: What about the Potency [5] of the same compound?
A: 7.56 µM (active)

Q: And the Potency [3]?
A: 18.6 µM (active)

Q: What about the Potency [4] of the same compound?
A: 14.5 µM (active) and 18.6 µM (active)

Q: Which Potency [1] does the source give for `CCCCCNC(=O)N1CCC(CN(Cc2ccc(Cl)cc2)Cc2ccc([N+](=O)[O-])s2)C1` (stereo not given) here?
A: inactive

Q: What about the Potency [2] of the same compound?
A: inactive

Q: And the Potency [6]?
A: 2.39 µM (active)

Q: What about the Potency [5] of the same compound?
A: 2.68 µM (active)

Q: And the Potency [3]?
A: inactive

Q: What about the Potency [4] of the same compound?
A: inactive

Q: With `CC(C)C(=O)Nc1ncc(-c2cc(C(F)F)nn2-c2c(Cl)cccc2Cl)s1` as the compound, how does the Potency [1] read?
A: inactive

Q: What about the Potency [2] of the same compound?
A: inactive

Q: And the Potency [6]?
A: 10.7 µM (active)

Q: And the Potency [5]?
A: 5.35 µM (active)

Q: And the Potency [3]?
A: 23 µM (active)

Q: What about the Potency [4] of the same compound?
A: 23 µM (active)
